Measurements reported in PubChem BioAssay AID602357 (National Center for Advancing Translational Sciences (NCATS), 2012).
Results filed as inconclusive are left out. The source made the active and inactive calls. The call rests on the fitted dose curve; in most records, active means well fitted inhibition curve with a large enough effect; inconclusive means small, poorly fitted or top-dose-only effect; inactive means no such curve, though single readings can be large or run the other way.

Target: Luciferin 4-monooxygenase (Photinus pyralis) (UniProt P08659)
Assay: FLuc inhibitory activity for the follow-up compounds in a biochemical assay with Km concentrations of substrate
Procedure, shortened: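 qHTS: compounds titrated 12 points (~60 uM to 0.3 nM) against 10 uM D-luciferin and 10 uM ATP. Reaction started with 10 nM enzyme in Tris acetate pH 7.5 buffer with Mg acetate, Tween-20, BSA; luminescence imaged.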

Chain of Luciferin 4-monooxygenase (Photinus pyralis) (P08659 whole entry, looked up): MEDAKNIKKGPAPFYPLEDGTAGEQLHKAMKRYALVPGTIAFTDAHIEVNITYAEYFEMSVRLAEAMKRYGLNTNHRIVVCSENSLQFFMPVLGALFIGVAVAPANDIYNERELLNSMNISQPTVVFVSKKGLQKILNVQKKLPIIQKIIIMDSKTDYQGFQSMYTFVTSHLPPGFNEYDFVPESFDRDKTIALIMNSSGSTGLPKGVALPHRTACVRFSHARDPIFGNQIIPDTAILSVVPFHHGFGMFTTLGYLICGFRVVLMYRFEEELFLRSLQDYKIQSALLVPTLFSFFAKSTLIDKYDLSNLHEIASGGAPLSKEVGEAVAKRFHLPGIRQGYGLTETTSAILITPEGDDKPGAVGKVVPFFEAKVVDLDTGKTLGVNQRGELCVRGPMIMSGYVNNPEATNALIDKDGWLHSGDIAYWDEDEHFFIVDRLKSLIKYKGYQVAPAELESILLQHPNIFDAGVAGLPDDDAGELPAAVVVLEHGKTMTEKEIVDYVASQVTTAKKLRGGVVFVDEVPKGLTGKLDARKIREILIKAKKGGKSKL

Structure (SMILES) | Potency
CCOc1ccc(C(=O)Nc2cccc(C(=O)O)c2)cc1Cl | 0.058 µM (active)
Cc1c(NS(C)(=O)=O)cccc1-c1nc2ccccc2s1 | 8.19 µM (active)
Nc1ccc(C(=O)Nc2ccccc2C(=O)O)cc1 | 7.3 µM (active)
Cc1ccc(C(=O)Nc2ccc(C(=O)O)cc2)cc1S(=O)(=O)NCc1ccccc1 | inactive
COc1ccc2nc(NC(=O)c3cccs3)sc2c1 | 20.6 µM (active)
Cc1ccc(C(=O)Nc2ccccc2C(=O)O)cc1S(=O)(=O)N1CCCCCC1 | 1.83 µM (active)
Cc1ccc(C(=O)Nc2cccc(C(=O)O)c2)cc1S(=O)(=O)N1CCOCC1 | 0.291 µM (active)
NC(=O)Cc1ccc2sc(-c3ccccc3)nc2c1 | 5.17 µM (active)
CCc1noc(C)c1C(=O)Nc1nc2ccc(OC)cc2s1 | 13 µM (active)
O=C(Nc1ccccc1C(=O)O)c1cc(S(=O)(=O)Nc2ccccc2)ccc1Cl | inactive
CCOc1ccc2nc(NC(=O)c3ccoc3C)sc2c1 | 0.651 µM (active)
Cc1ccc2sc(-c3ccc(NC(=O)c4cc(-n5cnnc5)ccc4Cl)cc3)nc2c1 | 6.51 µM (active)
O=C(Nc1ccccc1C(=O)O)c1cccc(NC(=O)c2ccccc2Cl)c1 | 23.1 µM (active)
c1ccc2sc(-c3ccc4c(c3)OCO4)nc2c1 | 0.326 µM (active)
Oc1ccc(-c2nc3ccccc3s2)c(O)c1 | 6.51 µM (active)
COc1cc(OC)cc(C(=O)Nc2ccc(-c3nc4ccccc4s3)c(C)c2)c1 | inactive
CCOc1ccc(C(=O)Nc2ccccc2C(=O)O)cc1 | 1.46 µM (active)
